Source: article PMC7862700, “An all-to-all approach to the identification of sequence-specific readers for epigenetic DNA modifications on cytosine”

What was measured:
Assay in all cases: DAPPL (digital affinity profiling via proximity ligation, sequencing); 10 mM Tris-HCl pH 7.5, 50 mM NaCl, 1 mM DTT, 4% glycerol, room temperature, 30 min; GST-TFs on glutathione beads, 16-mer random dsDNA library, 0.1% formaldehyde crosslink after washing; high values mean tight binding
Details in all cases: protein: recombinant; tags: N-terminal GST; dsDNA, one strand shown
[1] = target: T1, ERF (Homo sapiens, UniProt P50548 1-548)
T1 sequence: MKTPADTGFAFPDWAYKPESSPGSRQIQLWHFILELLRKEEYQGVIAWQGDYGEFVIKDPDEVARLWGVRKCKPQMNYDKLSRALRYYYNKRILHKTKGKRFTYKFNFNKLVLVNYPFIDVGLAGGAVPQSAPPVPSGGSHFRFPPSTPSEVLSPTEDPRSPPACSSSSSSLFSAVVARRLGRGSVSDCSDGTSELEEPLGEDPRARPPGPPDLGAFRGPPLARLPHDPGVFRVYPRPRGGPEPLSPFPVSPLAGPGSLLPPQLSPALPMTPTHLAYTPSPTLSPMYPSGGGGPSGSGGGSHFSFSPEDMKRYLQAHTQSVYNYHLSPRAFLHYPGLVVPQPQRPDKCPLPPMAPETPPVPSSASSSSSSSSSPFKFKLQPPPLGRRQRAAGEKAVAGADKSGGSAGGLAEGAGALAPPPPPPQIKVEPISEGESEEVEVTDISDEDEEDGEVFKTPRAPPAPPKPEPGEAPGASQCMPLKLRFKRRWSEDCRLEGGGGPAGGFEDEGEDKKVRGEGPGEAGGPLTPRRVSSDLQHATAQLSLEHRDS
Procedure, shortened: (§1)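 Binding signal is each hexamer's read frequency for a factor divided by its frequency in the tag-only sample. The factors were GST-fused human transcription factors from yeast, captured on glutathione beads, DNA-barcoded and pooled with that sample. Pools were incubated with 200 nmole of a random double-stranded 16-mer DNA library in Tris/NaCl/DTT/glycerol buffer at room temperature for 30 min, then washed, crosslinked with 0.1% formaldehyde, proximity-ligated with BsaI/T4 ligase (1 h, 37 °C), PCR-amplified and sequenced on an Illumina NextSeq500.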

[2] = target: T2, ETV3L (Homo sapiens, UniProt Q6ZN32 1-361)
T2 sequence: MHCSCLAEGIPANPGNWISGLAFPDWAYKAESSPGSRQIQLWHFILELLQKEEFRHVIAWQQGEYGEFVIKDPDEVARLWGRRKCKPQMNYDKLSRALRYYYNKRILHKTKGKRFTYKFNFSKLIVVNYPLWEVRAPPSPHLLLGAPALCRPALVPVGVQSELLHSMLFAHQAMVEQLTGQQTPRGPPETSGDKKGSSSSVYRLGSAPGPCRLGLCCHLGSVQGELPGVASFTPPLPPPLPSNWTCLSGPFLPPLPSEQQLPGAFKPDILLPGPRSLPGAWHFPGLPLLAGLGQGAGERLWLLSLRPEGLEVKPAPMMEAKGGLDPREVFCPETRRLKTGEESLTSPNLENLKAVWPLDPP
Procedure, shortened: as §1

[3] = target: T3, ETS2 (Homo sapiens, UniProt P15036 1-469)
T3 sequence: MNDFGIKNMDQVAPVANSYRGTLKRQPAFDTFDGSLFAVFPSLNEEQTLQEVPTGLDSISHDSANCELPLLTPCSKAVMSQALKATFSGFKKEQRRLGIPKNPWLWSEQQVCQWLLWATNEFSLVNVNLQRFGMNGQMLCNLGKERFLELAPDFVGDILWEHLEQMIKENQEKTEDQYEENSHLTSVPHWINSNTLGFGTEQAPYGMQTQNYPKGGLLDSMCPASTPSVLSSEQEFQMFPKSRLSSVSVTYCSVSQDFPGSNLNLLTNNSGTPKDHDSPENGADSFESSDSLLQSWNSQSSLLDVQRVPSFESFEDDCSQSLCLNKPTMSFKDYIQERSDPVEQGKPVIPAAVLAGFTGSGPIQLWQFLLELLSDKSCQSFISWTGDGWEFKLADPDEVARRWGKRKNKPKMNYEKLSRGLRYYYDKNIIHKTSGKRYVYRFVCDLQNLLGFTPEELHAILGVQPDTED
Procedure, shortened: as §1

[4] = target: T4, SPDEF (Homo sapiens, UniProt O95238 1-335)
T4 sequence: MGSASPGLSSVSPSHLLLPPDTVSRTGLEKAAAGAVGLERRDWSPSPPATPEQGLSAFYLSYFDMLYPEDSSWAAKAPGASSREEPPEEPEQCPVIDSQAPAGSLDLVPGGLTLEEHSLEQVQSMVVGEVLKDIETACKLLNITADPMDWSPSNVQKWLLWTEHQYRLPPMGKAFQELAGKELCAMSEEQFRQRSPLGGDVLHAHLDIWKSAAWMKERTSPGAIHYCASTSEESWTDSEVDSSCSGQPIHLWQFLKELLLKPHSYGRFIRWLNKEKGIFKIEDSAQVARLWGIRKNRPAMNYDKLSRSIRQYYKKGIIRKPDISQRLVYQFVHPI
Procedure, shortened: as §1

[5] = target: T5, ETV7 (Homo sapiens, UniProt Q9Y603 1-341)
T5 sequence: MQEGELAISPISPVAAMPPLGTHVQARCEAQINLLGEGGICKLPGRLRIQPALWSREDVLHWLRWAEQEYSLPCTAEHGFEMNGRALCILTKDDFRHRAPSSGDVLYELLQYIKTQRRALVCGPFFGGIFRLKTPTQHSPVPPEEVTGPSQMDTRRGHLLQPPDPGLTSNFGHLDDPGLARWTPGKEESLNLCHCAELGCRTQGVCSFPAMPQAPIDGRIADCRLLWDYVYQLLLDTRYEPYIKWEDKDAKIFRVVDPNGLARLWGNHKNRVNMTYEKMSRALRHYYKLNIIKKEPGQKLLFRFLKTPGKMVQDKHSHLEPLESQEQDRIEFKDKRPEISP
Procedure, shortened: as §1

[6] = target: T6, ELF5 (Homo sapiens, UniProt Q9UKW6-2 1-255)
T6 sequence: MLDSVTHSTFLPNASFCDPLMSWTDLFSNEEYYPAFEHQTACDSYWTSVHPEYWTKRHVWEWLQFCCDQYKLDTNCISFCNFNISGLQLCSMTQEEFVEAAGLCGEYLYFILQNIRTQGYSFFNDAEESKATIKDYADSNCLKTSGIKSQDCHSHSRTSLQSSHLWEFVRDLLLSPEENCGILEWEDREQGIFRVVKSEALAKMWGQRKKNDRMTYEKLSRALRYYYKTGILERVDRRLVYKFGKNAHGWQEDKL
Procedure, shortened: as §1

[7] = target: T7, ETV3 (Homo sapiens, UniProt P41162-2 1-143)
T7 sequence: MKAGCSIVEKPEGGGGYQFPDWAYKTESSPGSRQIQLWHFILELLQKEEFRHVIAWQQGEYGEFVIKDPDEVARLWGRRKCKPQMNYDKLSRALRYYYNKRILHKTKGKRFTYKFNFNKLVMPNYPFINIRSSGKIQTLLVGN
Procedure, shortened: as §1

[8] = target: ETV6 (Homo sapiens, UniProt P41212 1-452)
Procedure, shortened: as §1

Chain of ETV6 (P41212 whole entry): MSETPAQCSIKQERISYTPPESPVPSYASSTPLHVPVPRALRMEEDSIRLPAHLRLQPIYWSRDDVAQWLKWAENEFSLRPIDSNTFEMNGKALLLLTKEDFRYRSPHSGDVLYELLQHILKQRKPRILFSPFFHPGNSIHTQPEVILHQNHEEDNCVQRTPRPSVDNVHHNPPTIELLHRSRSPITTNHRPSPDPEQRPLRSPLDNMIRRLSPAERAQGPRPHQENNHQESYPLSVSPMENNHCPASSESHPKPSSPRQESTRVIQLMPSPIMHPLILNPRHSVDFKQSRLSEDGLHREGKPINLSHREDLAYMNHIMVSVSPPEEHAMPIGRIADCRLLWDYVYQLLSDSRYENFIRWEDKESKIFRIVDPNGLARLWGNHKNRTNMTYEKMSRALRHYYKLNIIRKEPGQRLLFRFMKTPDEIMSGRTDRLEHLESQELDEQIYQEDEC

| Sequence | binding signal [1] | binding signal [2] | binding signal [3] | binding signal [4] | binding signal [5] | binding signal [6] | binding signal [7] | binding signal [8] |
| --- | --- | --- | --- | --- | --- | --- | --- | --- |
| TTGTAC | 1.31 fold enrichment (6-mer frequency, TF over GST control) | 1.41 fold enrichment (6-mer frequency, TF over GST control) | 1.34 fold enrichment (6-mer frequency, TF over GST control) | 1.54 fold enrichment (6-mer frequency, TF over GST control) | 1.33 fold enrichment (6-mer frequency, TF over GST control) | 1.23 fold enrichment (6-mer frequency, TF over GST control) | 1.44 fold enrichment (6-mer frequency, TF over GST control) | 1.48 fold enrichment (6-mer frequency, TF over GST control) |
| ACAACC | 1.19 fold enrichment (6-mer frequency, TF over GST control) | 1.17 fold enrichment (6-mer frequency, TF over GST control) | 1.26 fold enrichment (6-mer frequency, TF over GST control) | 1.28 fold enrichment (6-mer frequency, TF over GST control) | 1.18 fold enrichment (6-mer frequency, TF over GST control) | 1.22 fold enrichment (6-mer frequency, TF over GST control) | 1.29 fold enrichment (6-mer frequency, TF over GST control) | 1.28 fold enrichment (6-mer frequency, TF over GST control) |
| ACTACA | 1.13 fold enrichment (6-mer frequency, TF over GST control) | 1.22 fold enrichment (6-mer frequency, TF over GST control) | 1.15 fold enrichment (6-mer frequency, TF over GST control) | 1.28 fold enrichment (6-mer frequency, TF over GST control) | 1.11 fold enrichment (6-mer frequency, TF over GST control) | 1.24 fold enrichment (6-mer frequency, TF over GST control) | 1.19 fold enrichment (6-mer frequency, TF over GST control) | 1.19 fold enrichment (6-mer frequency, TF over GST control) |
| TTTGGT | 1.49 fold enrichment (6-mer frequency, TF over GST control) | 1.36 fold enrichment (6-mer frequency, TF over GST control) | 1.43 fold enrichment (6-mer frequency, TF over GST control) | 1.28 fold enrichment (6-mer frequency, TF over GST control) | 1.45 fold enrichment (6-mer frequency, TF over GST control) | 1.4 fold enrichment (6-mer frequency, TF over GST control) | 1.39 fold enrichment (6-mer frequency, TF over GST control) | 1.36 fold enrichment (6-mer frequency, TF over GST control) |
| ACAACA | 1.31 fold enrichment (6-mer frequency, TF over GST control) | 1.17 fold enrichment (6-mer frequency, TF over GST control) | 1.18 fold enrichment (6-mer frequency, TF over GST control) | 1.19 fold enrichment (6-mer frequency, TF over GST control) | 1.23 fold enrichment (6-mer frequency, TF over GST control) | 1.22 fold enrichment (6-mer frequency, TF over GST control) | 1.27 fold enrichment (6-mer frequency, TF over GST control) | 1.29 fold enrichment (6-mer frequency, TF over GST control) |
| TATCTG | 1.2 fold enrichment (6-mer frequency, TF over GST control) | 1.41 fold enrichment (6-mer frequency, TF over GST control) | 1.11 fold enrichment (6-mer frequency, TF over GST control) | 1.13 fold enrichment (6-mer frequency, TF over GST control) | 1.2 fold enrichment (6-mer frequency, TF over GST control) | 1.14 fold enrichment (6-mer frequency, TF over GST control) | 1.21 fold enrichment (6-mer frequency, TF over GST control) | 1.17 fold enrichment (6-mer frequency, TF over GST control) |
| ACTTGG | 1.28 fold enrichment (6-mer frequency, TF over GST control) | 1.15 fold enrichment (6-mer frequency, TF over GST control) | 1.16 fold enrichment (6-mer frequency, TF over GST control) | 1.21 fold enrichment (6-mer frequency, TF over GST control) | 1.2 fold enrichment (6-mer frequency, TF over GST control) | 1.16 fold enrichment (6-mer frequency, TF over GST control) | 1.2 fold enrichment (6-mer frequency, TF over GST control) | 1.16 fold enrichment (6-mer frequency, TF over GST control) |
